From PubChem
JMJD2A Tudor: blocks the human JMJD2A Tudor domain; AlphaScreen JMJD2A-Tudor / H3K4me3 peptide binding; Potency, µM (top dose mostly 114 µM), without a hit: top-dose activity change, negative = inhibition, actives largely listed as inhibitors; 390,000 tested, 4.4% active; also: % is scaled to controls: 0 for no effect and ±100 for the full control effect; nearly all actives have a fitted effect of over 50% in size
G9a block: blocks human histone lysine methyltransferase G9a; Q96KQ7; 350,000 tested, 8.8% active; Potency, µM (top dose mostly 102 µM), for the others: top-dose activity, negative = inhibition, most hits filed as inhibitors; G9a H3K9 monomethylation, AlphaScreen, 2 h; also: % is scaled to controls: 0 for no effect and ±100 for the full control effect; nearly all actives have a fitted effect of over 75% in size
Target sequence (Q96KQ7 913-1193 limits assumed): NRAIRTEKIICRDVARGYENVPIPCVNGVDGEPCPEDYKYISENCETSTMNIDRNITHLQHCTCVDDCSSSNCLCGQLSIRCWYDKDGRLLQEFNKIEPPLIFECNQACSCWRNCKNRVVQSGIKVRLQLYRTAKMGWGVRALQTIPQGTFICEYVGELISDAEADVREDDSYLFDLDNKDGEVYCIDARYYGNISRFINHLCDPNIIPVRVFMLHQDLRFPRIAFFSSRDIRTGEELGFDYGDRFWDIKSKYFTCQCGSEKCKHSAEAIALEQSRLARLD
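Using a bead-based AlphaScreen, monomethylated H3K9 product from 2 h room-temperature reactions (G9a 20 nM, peptide 500 nM, SAM 20 uM) was detected with 0.5 ug/mL rabbit anti-H3K9me1 antibody.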
Sfp inh: blocks B. subtilis Sfp PPTase activity. Potency, µM, for the others: largest response in the series, negative = inhibition, usual class: inhibitors. 310,000 tested, 3.5% active. Biochemical Sfp PPTase activity, qHTS. AID 1490;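 also: the enzyme is Sfp with the accession as filed and its product quenches rhodamine fluorescence; 0% = enzyme reaction without inhibitor and -100% = no enzyme wells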
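Fluorescence-quenching assay with 15 nM Sfp, 5 uM rhodamine-CoA and 12.5 uM BHQ-2-labelled ybbR peptide in pH 7.6 Hepes/MgCl2 buffer. Enzyme was pre-incubated with compound for 15 min at room temperature. Rate was taken from the 30-min fluorescence change (525/598 nm).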
HP1b binding inh: HP1-beta chromodomain-methylated histone interaction inhibition; P83916; AlphaScreen HP1-beta / biotin-H3K9me3 peptide binding; Potency, µM (titrated, usually from 114 µM), for inactives: top-dose activity change, negative = inhibition, actives largely listed as inhibitors; 390,000 tested, 0.56% active; also: nearly all actives have a fitted effect of over 70% in size
Target sequence (P83916 whole entry, looked up): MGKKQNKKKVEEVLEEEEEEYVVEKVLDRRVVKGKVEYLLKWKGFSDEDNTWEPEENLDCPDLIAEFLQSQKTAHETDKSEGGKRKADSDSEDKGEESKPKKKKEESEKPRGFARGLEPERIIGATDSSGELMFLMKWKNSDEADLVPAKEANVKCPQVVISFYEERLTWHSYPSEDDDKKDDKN
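HP1-beta protein (50 nM final) preincubated 30 min at room temperature with biotinylated H3(1-18)K9me3 peptide (50 nM) in PBS pH 7.4, 0.01% Tween-20, then compound added for 30 min. AlphaScreen streptavidin donor/nickel chelate acceptor beads (10 ug/mL final), 30 min dark, luminescence read.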
PLK1 PBD block: inhibitors of human PLK1 polo-box domain binding. Plk1 PBD binding of FITC phosphopeptide, fluorescence polarization. AID 720504. Potency, µM, inactives show max response, negative = inhibition, usual class: inhibitors. 360,000 tested, 2.8% active. P53350; also: series mostly up to about 57 µM; % is scaled to controls: 0 for no effect and ±100 for the full control effect; nearly all actives have a fitted effect of over 65% in size
BAZ2B block: inhibitors of human BAZ2B bromodomain | Q9UIF8 | AlphaScreen BAZ2B-H3K14Ac peptide displacement | Potency, µM (doses to about 114 µM), without a hit: top-dose activity change, negative = inhibition, most hits filed as inhibitors | 360,000 tested, 4.4% active | AID 504333; also: % is scaled to controls: 0 for no effect and ±100 for the full control effect; nearly all actives have a fitted effect of over 60% in size
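BAZ2B (50 nM) with biotin-H3(5-23)K14Ac peptide (50 nM) in PBS pH 7.4, 0.01% Tween-20, preformed 30 min, then compound 30 min at room temperature; top concentration 110uM. AlphaScreen streptavidin donor/nickel chelate acceptor beads (10 ug/mL final), 20 min dark, signal read.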
Active calls of the source: *; ! = a repeat was not active; [ ] = dose if it differs, or a comment. An excerpt weighted towards active compounds, which were near 12% of everything screened. Calls follow the shape of the dose curve; as a rule, active = well fitted curve in the direction sought with a large enough effect; inconclusive = small, poorly fitted or top-dose-only effect, or another doubt; inactive = no such curve, though single readings can be large; an effect the other way counts as inactive or inconclusive. Potency is read from the fitted curve at half-maximal effect.

How did COc1ncnc2c1ncn2CCCN(CCCc1ccccc1)CCCn1cnc2c(OC)ncnc21 do in these assays?
PLK1 PBD block: -13.5%

How did CC1CN(C(=O)c2cc3cc(Cl)cc(Cl)c3oc2=O)CC(C)O1 (stereo not drawn) do in these assays?
JMJD2A Tudor: -5.3%[11.4 µM]; G9a block: 2.4%[59 µM]; Sfp inh: 10.3%; HP1b binding inh: -23.2%; PLK1 PBD block: 21.2µM*; BAZ2B block: 9.5%

Results for O=C(O)c1ccccc1-c1c2cc(I)c(=O)c(I)c-2oc2c(I)c(O)c(I)cc12 ?
JMJD2A Tudor: 17.8µM*; Sfp inh: inconclusive; HP1b binding inh: inconclusive; PLK1 PBD block: 23.3%

Results for COC(=O)CCCn1cc(CN2CC(N3CCCCC3)CS2(=O)=O)nn1 (stereo not drawn) ?
PLK1 PBD block: -0.3%

What do the screens show for `COCCNC(=O)C1(C)CCCN(CCC(=O)c2ccc(Br)cc2)C1` (stereo not drawn)?
PLK1 PBD block: 9.47µM*

Results for CCCN1CNc2c(c(=O)[nH]c(=S)n2Cc2ccc(OC)c(OC)c2)C1 ?
JMJD2A Tudor: -16.3%; HP1b binding inh: 1.7%

How did CC1(C(=O)O)CCC(C(=O)Nc2cccc(F)c2)C1(C)C (stereo not drawn) do in these assays?
JMJD2A Tudor: -6.1%; G9a block: -1.8%; Sfp inh: 14.8%; HP1b binding inh: 23.7%; PLK1 PBD block: -3.5%; BAZ2B block: -3.0%

What do the screens show for `COc1ccc(-c2n[nH]c(=S)n2-c2ccccc2C)cc1OC`?
JMJD2A Tudor: 11.2µM*; G9a block: 7.94µM*; Sfp inh: -19.7%; HP1b binding inh: 33.5%; PLK1 PBD block: -17.7%; BAZ2B block: -20.1%

How did Cc1cc(C)nc(SC2c3cccc4cccc(c34)C2NS(=O)(=O)c2ccccc2)n1 (stereo not drawn) do in these assays?
JMJD2A Tudor: -21.2%; G9a block: 2.1%; Sfp inh: 14.9%; HP1b binding inh: 27.8%; PLK1 PBD block: -3.1%; BAZ2B block: -5.4%

Results for CS(=O)(=O)N1CCN(c2ccc([N+](=O)[O-])c(NCCN3CCOCC3)c2)CC1 ?
JMJD2A Tudor: -13.9%; G9a block: 3.0%[59 µM]; Sfp inh: 17.9%; HP1b binding inh: 1.7%; PLK1 PBD block: -10.5%; BAZ2B block: 7.9%

What do the screens show for `CC(C)Cc1ccc(C(C)CC2=CCC(CN(C)C)C2=O)cc1` (stereo not drawn)?
JMJD2A Tudor: 55.6%; HP1b binding inh: 110.7%; PLK1 PBD block: -24.9%

Results for Cc1ccc(S(=O)(=O)N(CC(=O)NC2CC2)c2ccc(C)c(Cl)c2)cc1 ?
JMJD2A Tudor: 2.8%; G9a block: 28.4%; Sfp inh: 17.1%; HP1b binding inh: 40.2%; PLK1 PBD block: 2.7%; BAZ2B block: -9.6%

What do the screens show for `CCc1nnc(NC(=O)/C=C/c2ccco2)s1`?
JMJD2A Tudor: -10.7%; G9a block: 50.1µM*; Sfp inh: -10.4%; HP1b binding inh: 37.6%; PLK1 PBD block: -9.1%; BAZ2B block: 4.2%

What do the screens show for `NC(=O)CC1(c2ccccc2)CCCCC1`?
PLK1 PBD block: -4.1%

Results for COC(=O)c1ccccc1NC1=C/C(=N\S(=O)(=O)c2cccs2)c2ccccc2C1=O ?
JMJD2A Tudor: 3.98µM*; G9a block: 1.78µM*; Sfp inh: 18.0%; HP1b binding inh: 7.08µM*; PLK1 PBD block: 18.9µM*; BAZ2B block: 1.41µM*

How did c1ccc(C[C@H]2CN=C(Nc3ccccc3)N2CCCC2CCCC2)cc1 do in these assays?
JMJD2A Tudor: -29.6%; G9a block: 44.7µM*; Sfp inh: -27.1%; HP1b binding inh: 25.7%; PLK1 PBD block: -21.2%; BAZ2B block: inconclusive

What do the screens show for `Cc1cc(C)nc(NC(=O)C(C)C)n1`?
JMJD2A Tudor: 3.8%; G9a block: 17.0%[2.33 µM]; Sfp inh: 7.1%; HP1b binding inh: 37.7%; PLK1 PBD block: 0.0%; BAZ2B block: 5.4%

How did CCCCC1=CC2=CC(=O)C(C)(OC(=O)c3cnc4ccccc4n3)C(=O)C2=CO1 (stereo not drawn) do in these assays?
G9a block: inconclusive; Sfp inh: 79.4µM*!; BAZ2B block: 79.4µM*

Results for COc1cccc(NC(=O)CSc2cc(C)[nH]c(=O)n2)c1 ?
JMJD2A Tudor: -17.2%; G9a block: 6.5%[59 µM]; HP1b binding inh: 4.5%; BAZ2B block: -2.5%

Results for COCCN1C(=O)C(=O)/C(=C(/O)c2ccc(S(=O)(=O)N3CCCCC3)cc2)C1c1ccc(OC)cc1 (stereo not drawn) ?
JMJD2A Tudor: -30.4%; G9a block: 70.8µM*; Sfp inh: -0.3%; HP1b binding inh: 47.8%; PLK1 PBD block: -18.5%; BAZ2B block: -3.9%[57.1 µM]

What do the screens show for `Cc1ccc(C)c(NC(=O)CSc2nccn2-c2cccc(C)c2C)c1`?
JMJD2A Tudor: inconclusive; G9a block: 17.8µM*; HP1b binding inh: inconclusive; BAZ2B block: 10µM*

What do the screens show for `Cn1c2ccc(F)cc2c2nnc(SCCN3CCOCC3)nc21`?
JMJD2A Tudor: 0.4%; G9a block: 50.1µM*; Sfp inh: inconclusive; HP1b binding inh: 51.6%; PLK1 PBD block: inconclusive; BAZ2B block: -1.2%

How did CCN(CC)C(=O)c1sc2c(c1C)c(=O)n(CCc1ccccc1)c(=O)n2Cc1ccc(C)cc1 do in these assays?
JMJD2A Tudor: -5.0%; G9a block: -2.5%[59 µM]; HP1b binding inh: 28.9%; BAZ2B block: -4.6%

Results for O=C(O)CCCNC(=O)c1cncc(Br)c1 ?
JMJD2A Tudor: -12.7%; G9a block: -25.9%; Sfp inh: 17.0%; HP1b binding inh: 21.6%; PLK1 PBD block: -0.1%; BAZ2B block: 3.7%

What do the screens show for `CCC(=O)N1c2ccc(S(=O)(=O)NC3CCCCC3)cc2CC1C` (stereo not drawn)?
JMJD2A Tudor: -0.4%; G9a block: 21.8%[59 µM]; Sfp inh: 20.7%; HP1b binding inh: 24.2%; PLK1 PBD block: -4.9%; BAZ2B block: -15.4%

What do the screens show for `O=C1CCC(C(=O)OCC(=O)N2N=C3/C(=C\c4ccccc4)CCCC3C2c2ccccc2)N1` (stereo not drawn)?
JMJD2A Tudor: inconclusive; HP1b binding inh: 4.8%; PLK1 PBD block: 0.4%

Results for CCc1nn(CC(=O)N2CCN(c3cccc(C(F)(F)F)c3)CC2)c(=O)c2cccn12 ?
JMJD2A Tudor: inconclusive; G9a block: -34.8%[59 µM]; HP1b binding inh: 17.2%; BAZ2B block: 70.8µM*
